# This is a sample that favours compounds with a hit; in the whole collection about 1.7% have one here.
# HEK293 tox: cytotoxicity in counter-screen for GLP-1R inverse agonists; actives 0.13% (n = 410,000); Potency, µM (top dose mostly 38.3 µM), for inactives: at the highest dose activity change, negative = inhibition, most hits filed as inhibitors; AID 624418; HEK293 cAMP-luciferase reporter cells, luminescence, 24 h;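 further: loss of luciferase light is scored as toxicity; on the % scale 0 is the no-effect control and ±100 the full control effect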
#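 1536-well qHTS counterscreen of the MLSMR; 200 cells/uL, 12 h pre-incubation, 23 nL cpd, 24 h at 37 deg C 5% CO2, luciferase detection reagent, 12 min RT, luminescence. Inhibition = undesired.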
# GLP-1R inv ag: acts as inverse agonist at human GLP-1 receptor; P43220; HEK293 GLP-1R CRE-luciferase, luminescence, 24 h; GLP-1R form is constitutively active; actives 1.6% (n = 410,000); Potency, µM (series often up to 38.3 µM), inactives show at the highest dose activity change, negative = inhibition, usual class: inhibitors; further: on the % scale 0 is the no-effect control and ±100 the full control effect; nearly all actives have a fitted effect of over 55% in size
#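 Stable HEK293 clone (constitutively active GLP-1R + cAMP-response luciferase); 200 cells/uL plated, 12 h pre-culture, compound 24 hr, 37 deg C/5% CO2; detection reagent 12 min RT; luminescence.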
# RGS4 inh: inhibitors of human regulator of G protein signaling 4; P49798; Transcreener GDP fluorescence polarization, RGS4-accelerated GTP hydrolysis; Potency, µM (titrated, usually from 114 µM), without a hit: at the top dose activity change, negative = inhibition, usual class: inhibitors; actives 0.039% (n = 390,000); AID 504845; further: on the % scale 0 is the no-effect control and ±100 the full control effect; nearly all actives have a fitted effect of over 75% in size
#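 MLSMR compounds (23 nl, pin-transferred) preincubated 10 min at room temperature with a 500nM (2x) first reagent, then RGS4 at 900nM (2x) plus Transcreener GDP mix added; fluorescence polarization (620/688 nm) read before and after 90 min at 30 °C.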
# GLP1R ag: agonists of human GLP-1 receptor; P43220; AID 624172; actives 0.007% (n = 380,000); Potency, µM (series often up to 45.6 µM), for the others: at the top dose activation, hits mostly activators; HEK293 GLP-1R CRE-luciferase, luminescence, 4-6 h; cells express a hypersensitive GLP-1R form; further: % of control where 0% means no effect
# PTHR1 agonist: PTHR1 (human) receptor agonism; Q03431; HEK293 GP2 PTHR1 cells, GloSensor cAMP luminescence, 1 h; Potency, µM (top dose mostly 115 µM), without a hit: at the highest dose activation, hits mostly activators; actives 0.075% (n = 410,000); further: nearly all actives have a fitted effect of over 55% in size
# Target sequence (Q03431 whole entry, looked up): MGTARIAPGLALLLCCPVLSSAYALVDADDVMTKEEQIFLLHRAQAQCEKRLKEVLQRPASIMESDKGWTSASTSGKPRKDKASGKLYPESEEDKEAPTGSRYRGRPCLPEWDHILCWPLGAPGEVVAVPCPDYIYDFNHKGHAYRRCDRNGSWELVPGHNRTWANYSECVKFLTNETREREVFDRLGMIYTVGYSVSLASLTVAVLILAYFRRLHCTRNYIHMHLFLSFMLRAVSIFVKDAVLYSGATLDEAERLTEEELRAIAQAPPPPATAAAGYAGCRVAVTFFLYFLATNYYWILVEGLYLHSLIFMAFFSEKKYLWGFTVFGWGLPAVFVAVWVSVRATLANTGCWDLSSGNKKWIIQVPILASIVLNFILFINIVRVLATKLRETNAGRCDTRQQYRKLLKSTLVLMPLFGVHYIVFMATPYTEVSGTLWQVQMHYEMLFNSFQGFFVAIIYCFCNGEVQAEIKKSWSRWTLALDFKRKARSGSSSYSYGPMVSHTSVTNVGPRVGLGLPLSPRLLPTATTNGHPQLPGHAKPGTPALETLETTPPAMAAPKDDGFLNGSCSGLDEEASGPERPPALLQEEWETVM
#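 HEK-293-derived GP2 cells expressing PTHR1 and a GloSensor cAMP reporter, 3,000/well, plated overnight, given luciferin plus IBMX (each 0.5 mM as added) for 1 h at 37 °C, then compound for 1 h at 37 °C. Luminescence was read after 15 min at room temperature.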
# * = called active by the depositor; i = inactive; u = inconclusive; x = not tested or not shown; [ ] = dose if it differs, or a comment. The call rests on the fitted dose curve; in most records, active means well fitted curve in the direction sought with a large enough effect; inconclusive means small, poorly fitted or top-dose-only effect, or another doubt; inactive means no such curve, though single readings can be large; an effect the other way counts as inactive or inconclusive. Potency means the concentration at half of the fitted maximal effect.
SMILES,HEK293 tox,GLP-1R inv ag,RGS4 inh,GLP1R ag,PTHR1 agonist
O=C(NCc1ccc(F)cc1)C(=O)NCC(c1cccs1)S(=O)(=O)c1cccs1 (stereo not given),-10%,u,15%,x,i
CC1=C(C(=O)Nc2cccnc2)C(c2ccc(F)cc2)n2nc(SCc3ccccc3)nc2N1 (stereo not given),-3%,1%,15%,-2%,-30%
CN(C)S(=O)(=O)c1cccc(NC(=O)c2ccc(COc3ccccc3)cc2)c1,-8%,10µM*,-22%[56.9 µM],9%,-45%
COc1ccccc1N1CCN(C(=O)c2ccc3[nH]c4c(c3c2)CCCC4)CC1,4%,10µM*,-19%,1%,-72%
O=C(NCC(c1cccs1)N1CCOCC1)c1cn(-c2ccccc2)nc1-c1ccccc1 (stereo not given),-9%,10µM*,2%,3%,i
CCCCn1c(N)c(N(CCOC)C(=O)CCNC(=O)c2ccccc2Cl)c(=O)[nH]c1=O,-3%,-4%,4%,7%,i
O=C1CCSC2(C(=O)N(Cc3ccccc3)c3ccccc32)N1c1ccccc1 (stereo not given),7%,11µM*,0%,x,i
Cc1c(C(=O)NCC(c2ccc(Cl)cc2)N2CCOCC2)oc2ccccc12 (stereo not given),-4%,u,-7%,x,i
NCCCNCCCCNC(=O)C(O)NC(=O)CCCCCCN=C(N)N (stereo not given),x,x,x,-1%,x
O=C(O)[C@H](Cc1ccccc1)NC(=O)C(c1ccccc1)(c1ccccc1)c1ccccc1,0%,10µM*,u,-4%,-7%
COc1ccc(NC(=O)Cn2cc(C(=O)c3ccccc3OC)c(=O)c3ccc(C)nc32)cc1OC,-13%,4%,3%,x,-17%
COC(=O)c1ccc(CNC(=O)c2ccc(OC)c(S(=O)(=O)NC3CC3)c2)cc1,6%,12%,x,9%,i
CCCCN(CCCC)CCNC(=O)c1cn(C)c2ccc(S(=O)(=O)N3CCOCC3)cc2c1=O,5%,-6%,-12%,x,i
COc1ccc(-c2cn3nc(N4CCCC(C(=O)Nc5cccc(OC)c5)C4)sc3n2)cc1 (stereo not given),-26%,u,-4%,x,-16%
CCN(CC)c1ccc(C(=C2C=CC(=[N+](CC)CC)C=C2)c2ccccc2)cc1,5µM*,u,u,-5%,-38%
COCCCNC(=O)c1cccc(S(=O)(=O)N2CC3(C)CC2CC(C)(C)C3)c1 (stereo not given),-19%,-12%,-7%,-2%,-7%
O=C(NC1CCCCC1)C(c1ccc(C(F)(F)F)cc1)n1c(=O)c(-c2cc3ccccc3[nH]2)nc2ccccc21 (stereo not given),i,2.5µM*,x,x,i
COc1ccc(CNC(=O)[C@H](C)NC(=O)C2CCN(C(=O)[C@@H](N)Cc3ccccc3)CC2)cc1,u,-8%,-2%,-2%,-34%
C=CCOc1c(Br)cc(CNc2ccc(NC(=O)CCC)cc2)cc1OCC,-12%,8.9µM*,-9%,-2%,-4%[57.5 µM]
COc1cc(OC)c2c(c1)OC(c1ccccc1)CC2=O (stereo not given),x,x,5.3µM*,x,x
CCOC(=O)N1CCC(NC(=S)Nc2ccc3nc(N4CCN(C)CC4)cc(C)c3c2)CC1,-8%,u,-21%,6%,i
COc1cc(OC)cc(-c2c(-c3ccc(F)cc3)c3cc(-c4cccc5[nH]ccc45)ccc3n2C)c1,9%,5.6µM*,13%,-5%,-30%
CC(=O)c1ccc(N2CCN(c3nc4c(S(=O)(=O)c5ccc(C)c(C)c5)nnn4c4ccc(Cl)cc34)CC2)cc1,16%,-2%,-18%,x,-19%
CSc1ncc(Cl)c(C(=O)N(Cc2ccc(N(C)C)cc2)Cc2ccco2)n1,-9%,u,-21%,x,i
O=C(c1cc(Cl)ccc1Cl)N1CCN(c2ccccn2)CC1,-3%,16%,-14%,16%,i
SMILES,HEK293 tox,GLP-1R inv ag,RGS4 inh,GLP1R ag,PTHR1 agonist
CCc1ccc(CNC(=O)c2ccc3c(c2)c(C)c(C)n3Cc2ccccc2)cc1,2%,10µM*,-24%,x,i
Cc1ccc(OCCCC(=O)Nc2ccc(Cl)c(S(=O)(=O)N3CCOCC3)c2)cc1,-2%,11µM*,1%,-4%,-46%
C=CCc1cc(Cl)ccc1OCCNCCCOC,u,4.5µM*,-5%,-1%,-2%
COC(=O)CCC(=O)Nc1ccc(Cl)c(Cl)c1,0%,3%,35%,1%,i
CC1(CC(=O)N/N=C/c2ccc(OCc3ccc(Cl)cc3Cl)cc2)OCCCO1,-22%,8.9µM*,-16%[11.4 µM],5%,-7%[57.5 µM]
C[C@@]12C(=O)N(c3ccc(F)cc3)C(=O)N1[C@@H]1c3ccccc3OC[C@@H]1[C@H]2c1ccccc1,-6%,10µM*,20%,0%,14%
Cc1ccc(CNS(=O)(=O)c2c(C)nc3sc(C)cn3c2=O)cc1,10%,-1%,18%,x,i
Oc1c(CN2CCCC(C(F)(F)F)C2)cc(Cl)c2ccccc12 (stereo not given),-2%,u,u,10%,-4%
CN1CCN(C(CNS(=O)(=O)c2ccc(Br)cc2)c2ccc3c(c2)OCO3)CC1 (stereo not given),16%,10µM*,18%,9%,6%
Cc1cc(C(=O)N2CCc3c([nH]c4ccccc34)C2c2c(F)cccc2Cl)no1 (stereo not given),-11%,10µM*,25%,-5%,i
CC1CCN(S(=O)(=O)c2ccc3c(c2)CCN3C(=O)Nc2ccc(Br)cc2)CC1,1%,5%,-7%,x,i
Cc1ccc2nc(-c3cccc(-c4cccc(Cl)c4)c3)c(NCc3ccccc3)n2c1,0%,11µM*,-4%,-14%,-7%
O=C(c1cc(=O)c2ccccc2o1)N1CCCc2ccccc21,-8%,-31%,-28%,0%,i
Cc1cccc(C)c1-n1nnnc1C(c1ccnc2ccccc12)N1CCN(C/C=C/c2ccccc2)CC1 (stereo not given),-1%,u,x,1%,-21%
Cc1c(C(=O)NCc2ccc(F)cc2)sc(=O)n1Cc1ccc(Cl)c(Cl)c1,-15%,10µM*,x,-1%,i
COc1ccc(CNC(=O)c2ccc(NC(=O)N3CCCCc4ccccc43)cc2)c(OC)c1,9%,11µM*,-15%,x,i
Cc1cc(N2CCN(Cc3nc(-c4ccc(F)cc4)oc3C)CC2)cc(C)n1,-25%,4.5µM*,-16%,9%,i
COc1ccc(C(=O)N/N=C/c2ccccc2OC(=O)c2ccccc2)cc1,-4%,10µM*,-10%,u,i
O=C1C=C(c2cccc(Br)c2)C[C@@H](c2ccc(Cl)cc2)C1,4%,-9%,18%,19%,-14%
C[C@H]1CN([C@@H](C)CO)C(=O)c2c(c3ccccc3n2C)-c2ccccc2CO[C@H]1CN(C)C(=O)[C@@H]1CCCN1C,-7%,-26%,x,-3%,i

# Assay outcomes as filed in PubChem.
